From PubChem BioAssay AID1259336 (Sattelle Laboratory, UCL Respiratory, Division of Medicine, …, 2017)

Assay: C. elegans growth inhibition, whole organism, log2 fold change (AID 1259336);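 note: growth scored by imaging after five days at 20 °C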
Conditions: anthelmintic screen, stronger effect = lower value; in the data active = log2 fold change growth below about -1.8; inactive = the rest

log2 fold change growth, inactive:
O=C(NCc1nnc2n1CCCCC2)c1ccc(-c2ccc(F)cc2)o1 0.174, CC[C@H](Sc1nc2ccccc2o1)C(=O)Nc1nnc(C)s1 0.272, CCOc1ccccc1C(=O)Nc1cccc(-c2nc3ncccn3c2C)c1 -0.256, O=C1Nc2ccc(Br)cc2[C@@]12NCCc1c2[nH]c2ccccc12 -0.19, COC[C@H](C)NC(=O)CSc1ncnc2sc(-c3ccccc3)cc12 -0.053, c1ccc(-c2[nH]c3ccccc3c2[C@@H](c2ccccn2)N2CCCC2)cc1 -0.0251, Cc1cc(OCC(=O)Nc2ccc(C(C)C)cc2)n(C)c(=O)c1C#N 0.363, Cc1cccc(Cn2ccc(NC(=O)c3ccc4c(c3)OCO4)n2)c1 -0.327, CN1CCN(S(=O)(=O)c2ccc(-c3ccc4c(Nc5ncc(Cl)cn5)ccnc4c3)cc2)CC1 0.346, O=[N+]([O-])c1cn2c(n1)OC[C@@H](OCc1ccc(OC(F)(F)F)cc1)C2 -0.142, Cc1cc(C(=O)Nc2cnn(Cc3ccc(Cl)cc3Cl)c2)no1 0.545, CC(C)NCC(=O)Nc1cccc(C(=O)Nc2cccc(C(F)(F)F)c2)c1 0.0022, O=C(Nc1ccccc1)c1ccc(-c2cc3ccncc3cc2OC2CCNCC2)s1 -0.0844, CCCCCCCCCCCCCCCCOP(=O)([O-])OCC[N+](C)(C)C 0.528, O=C(Nc1cccc(Cl)c1)c1cnc(N2CCN(c3ccncc3)CC2)c(Cl)c1 -0.57, Cn1ccnc1CNCCS(=O)(=O)c1cccc(Nc2ccc(-c3cccc(F)c3)cn2)c1 0.155, Cc1[nH]n2c(=O)c3c(nc2c1-c1ccc(Cl)cc1)CCCC3 -0.182, CC[C@H](C)NC(=O)c1ccc(NC(=O)C2(c3ccccc3)CCCC2)cc1 0.546, Nc1nc2ccc(-c3cncc(Oc4ccc(F)cc4)c3)cc2[nH]1 0.264, COc1ccc(Oc2ccc([C@@H](C)N(C)c3ncc4c(N)nc(N)nc4n3)cc2)cc1 0.282, COc1ccc(-c2cncc3ccc(C(=O)NCCCn4ccnc4)nc23)cc1 0.283, CC(=O)Nc1ccc(NC(=O)c2cc(-c3cc(Cl)ccc3O)n[nH]2)cc1 0.254, CCS(=O)(=O)N(Cc1ccco1)Cc1cc2ccc(C)cc2[nH]c1=O 0.443, O=C(NCCc1ccccc1)c1cc(-c2cccnc2)cnc1NCC1CC1 -0.19, CC(C)[C@H](Oc1cccc2ccccc12)C(=O)O 0.534, Cc1cc2ccccc2n1CC(=O)N1C[C@@H](C(=O)N2CCCCC2)Oc2ccccc21 0.0798, CC(C)(C)n1nc(Cc2ccc(F)c(Cl)c2)c2c(N)ncnc21 -1.01, CCc1ccc([C@@H](NCc2nc(N)nc(N(C)C)n2)C(C)C)cc1 0.433, CCOc1ccc2cc(-c3nn(CC4CCN(C)CC4)c4ncnc(N)c34)ccc2c1 0.151, O=C(C1CCN(c2cc(-n3cccc3)ncn2)CC1)N1CCc2ccccc2C1 -0.11, NC(N)=Nc1ccc(-c2ccc(-c3ccc(N=C(N)N)c(Cl)c3)o2)cc1Cl -0.555, CN(C)c1cc(NC(=O)Nc2ccccc2)c2ccccc2n1 0.272, FC(F)(F)c1cccc(-c2nc3c(NCc4ccncc4)nccc3[nH]2)c1 0.0714, O=C([C@H](Cc1c[nH]c2ccccc12)NS(=O)(=O)c1ccc(Cl)cc1)N1CCCCC1 -0.129, COc1ccc(-c2nn(C(C)C)c3ncnc(N)c23)cc1OC 0.278, CN1CCCC1CCO[C@](C)(c1ccccc1)c1ccc(Cl)cc1 (stereo partly drawn) 0.213, CC1CC1C(=O)NC1CCN(CC2(c3ccccc3)CCCCC2)CC1 (stereo not drawn) 0.347, COc1cc(C(F)(F)F)nc2ccc(C)c(N)c12 0.198
